Reference: publication PMC5540273 (PLoS ONE, 2017)

Tested on: T1, p38-alpha
T1 construct: gene MAPK14
Details: concentration: 1 μM, replicates: in singlicate; n = 1
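Further: KINOMEscan kinase panel screen.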

Compared with `O=C(Nc1cccc(-c2nn3ccccc3c2-c2ccnc(Nc3cccc(F)c3)n2)c1)c1c(F)ccc(F)c1Cl` [GSK357952], `Cc1ccc(F)c(C(=O)Nc2cccc(-c3nn4ccccc4c3-c3ccnc(Nc4cccc(F)c4)n3)c2)c1F` [GSK361061] is higher in “%Inh” value: 0% for the first, 29% for the second.

`c1ccc(-c2cnc3nccnn23)cc1` [AH20685] and `Nc1n[nH]c2cnc(-c3ccccc3)cc12` [SB-642124] are the same in “%Inh” value: 0% for the first, 0% for the second.

First: CN(c1ccc(NC(=O)Nc2cc(C(F)(F)F)ccc2F)cc1)c1ccnc(Nc2ccc(S(N)(=O)=O)cc2)n1 [GW809893]
Second: COC(=O)Nc1nc2cc(Oc3ccc(NC(=O)Nc4cc(C(F)(F)F)ccc4F)cn3)ccc2[nH]1.Cl.Cl [GW681170]
The “%Inh” value of the first is lower: 9% for the first, 70% for the second.

`O=C(Nc1n[nH]c2cc(-c3ccoc3)ccc12)C1CC1` [SB-738481] and `O=C(Nc1n[nH]c2nc(-c3ccc(O)cc3)ccc12)C1CC1` [SB-710363] are the same in “%Inh” value: 0% for the first, 0% for the second.

First: C[C@@H]1CC[C@@H](C(=O)Nc2ccccc2)CN1c1cc(-c2ccc3c(N)n[nH]c3c2)nc(N)n1 [GSK2286062]
Second: COc1cccc(-c2ccc3c(NC(=O)C4CC4)n[nH]c3n2)c1 [SB-710903]
The “%Inh” value of the first is higher: 28% for the first, 23% for the second.

First: O=C(Nc1cccc(-c2nn3ncccc3c2-c2ccnc(Nc3ccccc3)n2)c1)c1c(F)cccc1F [GSK198271]
Second: COc1cc(Nc2nccc(-c3c(-c4cccc(NC(=O)c5c(F)cccc5F)c4)nn4ccccc34)n2)cc(OC)c1OC [GSK323521]
The “%Inh” value of the first is higher: 99.3% for the first, 0% for the second.

First: COc1cccc(NC(=O)NC2CCN(c3ccnc(Nc4cc(OC)c(OC)c(OC)c4)n3)C2)c1 (stereo not shown) [GSK1379763]
Second: COc1cc(Nc2nccc(N3CCC(NC(=O)Nc4cccc(C(C)=O)c4)C3)n2)cc(OC)c1OC (stereo not shown) [GSK1379753]
The “%Inh” value of the first is higher: 24% for the first, 0% for the second.

Compared with `CN1CCN(CCCNc2nccc(-c3c(-c4ccc(F)cc4)nn4cc(C(F)(F)F)ccc34)n2)CC1` [GW621581], `CCCCc1nn2ncccc2c1-c1ccnc(Nc2ccc(N3CCN(C)CC3)cc2)n1` [GW684941] is lower in “%Inh” value: 99.8% for the first, 94.2% for the second.

First: Cc1occc1-c1ncc(OC[C@@H](N)Cc2c[nH]c3ccccc23)cc1-c1ccc2[nH]nc(C)c2c1.O=C(O)C(F)(F)F [GSK682037]
Second: Nc1ncc(-c2cccnc2)c2scc(-c3ccc4c(c3)CCN4C(=O)Cc3ccccc3)c12 [GSK683281]
The “%Inh” value of the first is higher: 89% for the first, 4% for the second.

Compared with `Cl.NC(=O)c1cccc(Nc2nccc(Nc3ccc(Oc4c(Cl)cccc4Cl)c(Cl)c3)n2)c1` [GW659009], `CC(=O)N1CCN(c2ccc(Nc3nccc(-c4sc(C(C)C)nc4-c4cccc(NS(=O)(=O)c5cccc(Cl)c5)c4)n3)cn2)CC1` [GSK1660437] is higher in “%Inh” value: 0% for the first, 32% for the second.

First: CCc1ccc(-c2ccc3c(c2)-c2c(cnn2C)S(=O)(=O)N3C)cc1
Second: Nc1ncc(-c2ccc3nccc(-c4ccncc4)c3c2)cc1S(=O)(=O)N1CCOCC1 [GSK1627798]
The “%Inh” value of the first is higher: 9% for the first, 0% for the second.

First: c1ccc(-c2n[nH]cc2Nc2ccnc3ccccc23)nc1 [GW694077]
Second: CC(C)(C)c1ccc2nccc(Nc3cccc(O)c3)c2c1 [GW856795]
The “%Inh” value of the first is higher: 2% for the first, 0% for the second.

First: c1ccc(Oc2ccc(Nc3ccnc4cc(-c5ccc(CNCCN6CCOCC6)o5)ccc34)cc2)nc1 [GW567145]
Second: COc1ccc(CNC(=O)NC2CCN(c3ccnc(Nc4ccc(F)cc4)n3)CC2)cc1 [GSK1379788]
The “%Inh” value of the first is higher: 20% for the first, 19% for the second.

`Cn1cc(-c2[nH]c3cc(NC(=O)[C@H](N)C4CCCCC4)cc4c3c2C=NNC4=O)cn1` and `Cc1cccc(Nc2nc(N[C@H]3CCNC3)ncc2C(N)=O)c1.Cl` [GSK2197149] are the same in “%Inh” value: 0% for the first, 0% for the second.

First: FC(F)(F)c1ccc(/C=C/c2cncnc2Nc2ccc3[nH]c(Cc4ccccc4)nc3c2)cc1 [GW709199]
Second: Nc1ncnc2c1nc(-c1ccccc1)n2-c1ccccc1 [SKF-97293]
The “%Inh” value of the first is lower: 0% for the first, 12% for the second.

First: COc1cc2c(cc1OCCN1CCNCC1)ncc1c3ccc(C#N)cc3[nH]c21
Second: O=c1[nH]cc(-c2ccc(N3CCOCC3)cc2)c2sc(-c3cn[nH]c3)cc12 [GSK2276055]
The “%Inh” value of the first is higher: 9% for the first, 8% for the second.

First: Cc1cccc(NC(=O)Nc2ccc(Oc3ncnc4ccn(C)c34)cc2)c1
Second: CSc1cccc2c(-c3ccncn3)c(-c3ccc(F)cc3)nn12 [GW514786]
The “%Inh” value of the first is lower: 0% for the first, 98% for the second.

Going from `C[C@@H](Oc1cc(-n2cnc3cc(-c4ccnc(NCCS(C)(=O)=O)c4)ccc32)sc1C(N)=O)c1ccccc1Cl` [GSK907232] to `CC(C)c1nc(-c2cccc(NS(=O)(=O)c3c(F)cccc3F)c2F)c(-c2ccnc(Nc3ccc(N4CCOCC4)nc3)n2)s1` [GSK2008607], the “%Inh” value rises from 0% to 81%.

In the case of `NCCCC(NC(=O)c1cc(Br)c(-c2ccnc3[nH]ccc23)s1)c1ccccc1.O=C(O)C(F)(F)F.O=C(O)C(F)(F)F` (stereo not shown) [GSK1287544], the “%Inh” value is reported as 0%.
